Experiments:
[1] = target: Serine/threonine-protein kinase pim-2 (Homo sapiens) (UniProt Q9P1W9); conditions: at 1 µM
[2] = target: Serine/threonine-protein kinase pim-2 (Homo sapiens) (UniProt Q9P1W9); conditions: at 10 µM
[3] = target: Serine/threonine-protein kinase PLK1 (Homo sapiens) (UniProt P53350); conditions: at 1 µM
[4] = target: Serine/threonine-protein kinase PLK1 (Homo sapiens) (UniProt P53350); conditions: at 10 µM
[5] = target: Serine/threonine-protein kinase PLK3 (Homo sapiens) (UniProt Q9H4B4); conditions: at 1 µM
[6] = target: T1, cAMP-dependent protein kinase catalytic subunit PRKX (Homo sapiens) (UniProt P51817); conditions: at 1 µM
T1 sequence (whole entry): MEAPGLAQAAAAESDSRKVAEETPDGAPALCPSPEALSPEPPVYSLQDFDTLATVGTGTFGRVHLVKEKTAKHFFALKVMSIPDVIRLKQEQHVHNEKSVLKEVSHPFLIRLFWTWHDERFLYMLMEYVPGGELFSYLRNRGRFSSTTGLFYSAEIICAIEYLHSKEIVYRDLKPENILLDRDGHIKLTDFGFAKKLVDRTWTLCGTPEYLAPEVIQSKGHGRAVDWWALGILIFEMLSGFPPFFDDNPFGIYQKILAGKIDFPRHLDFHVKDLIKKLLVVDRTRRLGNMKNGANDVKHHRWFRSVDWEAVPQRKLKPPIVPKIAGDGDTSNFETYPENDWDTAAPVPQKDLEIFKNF

[7] = target: T1, cAMP-dependent protein kinase catalytic subunit PRKX (Homo sapiens); conditions: at 10 µM
[8] = target: Protein-tyrosine kinase 2-beta (Homo sapiens) (UniProt Q14289); conditions: at 1 µM
[9] = target: Protein-tyrosine kinase 2-beta (Homo sapiens) (UniProt Q14289); conditions: at 10 µM
[10] = target: Receptor-interacting serine/threonine-protein kinase 2 (Homo sapiens) (UniProt O43353); conditions: at 1 µM
[11] = target: Receptor-interacting serine/threonine-protein kinase 2 (Homo sapiens) (UniProt O43353); conditions: at 10 µM
[12] = target: Rho-associated protein kinase 1 (Homo sapiens) (UniProt Q13464); conditions: at 1 µM
[13] = target: Serine/threonine-protein kinase pim-3 (Homo sapiens) (UniProt Q86V86); conditions: at 1 µM
[14] = target: Serine/threonine-protein kinase pim-3 (Homo sapiens) (UniProt Q86V86); conditions: at 10 µM
[15] = target: Serine/threonine-protein kinase pim-1 (Homo sapiens) (UniProt P11309); conditions: at 1 µM
[16] = target: Serine/threonine-protein kinase pim-1 (Homo sapiens) (UniProt P11309); conditions: at 10 µM
[17] = target: Serine/threonine-protein kinase PLK3 (Homo sapiens) (UniProt Q9H4B4); conditions: at 10 µM
[18] = target: T2, Phosphorylase b kinase gamma catalytic chain, liver/testis isoform (Homo sapiens) (UniProt P15735); conditions: at 1 µM
T2 sequence (whole entry): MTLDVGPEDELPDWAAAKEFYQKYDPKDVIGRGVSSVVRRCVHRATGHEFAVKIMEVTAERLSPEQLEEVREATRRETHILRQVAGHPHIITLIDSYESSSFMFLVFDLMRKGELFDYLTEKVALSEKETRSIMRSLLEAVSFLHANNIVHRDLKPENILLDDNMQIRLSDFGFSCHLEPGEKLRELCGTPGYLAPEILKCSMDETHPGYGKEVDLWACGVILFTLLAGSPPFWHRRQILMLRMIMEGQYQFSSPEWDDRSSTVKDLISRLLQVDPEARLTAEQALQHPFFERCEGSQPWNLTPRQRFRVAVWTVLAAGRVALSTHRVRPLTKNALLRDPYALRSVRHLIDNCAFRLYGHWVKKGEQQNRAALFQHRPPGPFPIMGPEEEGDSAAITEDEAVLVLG

[19] = target: Rho-associated protein kinase 1 (Homo sapiens) (UniProt Q13464); conditions: at 10 µM
[20] = target: T2, Phosphorylase b kinase gamma catalytic chain, liver/testis isoform (Homo sapiens); conditions: at 10 µM

Chain of Serine/threonine-protein kinase PLK3 (Homo sapiens) (Q9H4B4 whole entry, looked up, canonical isoform): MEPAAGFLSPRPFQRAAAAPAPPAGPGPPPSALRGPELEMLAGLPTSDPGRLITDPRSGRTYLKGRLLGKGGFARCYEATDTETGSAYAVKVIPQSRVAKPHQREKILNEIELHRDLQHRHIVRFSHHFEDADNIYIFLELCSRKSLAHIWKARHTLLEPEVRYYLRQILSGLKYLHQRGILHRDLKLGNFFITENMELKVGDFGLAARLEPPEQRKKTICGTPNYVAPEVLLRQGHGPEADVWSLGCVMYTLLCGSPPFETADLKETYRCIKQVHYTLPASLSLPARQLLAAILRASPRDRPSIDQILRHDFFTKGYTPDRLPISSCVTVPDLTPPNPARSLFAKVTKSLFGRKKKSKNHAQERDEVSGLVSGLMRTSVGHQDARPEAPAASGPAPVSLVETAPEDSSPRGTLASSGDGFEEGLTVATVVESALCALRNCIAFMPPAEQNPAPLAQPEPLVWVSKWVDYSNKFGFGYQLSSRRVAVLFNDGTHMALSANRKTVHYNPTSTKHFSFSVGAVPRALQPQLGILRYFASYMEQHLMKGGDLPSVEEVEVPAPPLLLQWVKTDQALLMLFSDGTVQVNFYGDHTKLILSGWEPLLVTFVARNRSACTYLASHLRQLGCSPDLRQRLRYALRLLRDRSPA
Chain of Serine/threonine-protein kinase pim-1 (Homo sapiens) (P11309 whole entry, looked up): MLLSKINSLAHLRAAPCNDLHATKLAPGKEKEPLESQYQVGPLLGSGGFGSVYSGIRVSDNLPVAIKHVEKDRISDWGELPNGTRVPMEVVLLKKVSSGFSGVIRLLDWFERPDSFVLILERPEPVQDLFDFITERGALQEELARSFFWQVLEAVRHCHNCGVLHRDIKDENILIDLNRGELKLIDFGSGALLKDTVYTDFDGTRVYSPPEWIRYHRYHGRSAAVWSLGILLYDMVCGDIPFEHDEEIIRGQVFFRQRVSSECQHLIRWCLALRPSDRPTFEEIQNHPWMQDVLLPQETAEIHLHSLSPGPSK
Chain of Serine/threonine-protein kinase pim-2 (Homo sapiens) (Q9P1W9 whole entry, looked up): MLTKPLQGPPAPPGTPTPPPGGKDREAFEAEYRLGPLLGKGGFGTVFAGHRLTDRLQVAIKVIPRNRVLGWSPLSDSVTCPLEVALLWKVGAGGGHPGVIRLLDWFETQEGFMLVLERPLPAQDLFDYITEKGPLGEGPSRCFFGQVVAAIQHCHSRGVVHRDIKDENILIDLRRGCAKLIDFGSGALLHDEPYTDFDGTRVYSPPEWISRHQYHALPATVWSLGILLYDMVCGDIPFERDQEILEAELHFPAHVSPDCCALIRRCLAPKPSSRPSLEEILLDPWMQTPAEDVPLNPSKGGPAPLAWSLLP
Chain of Rho-associated protein kinase 1 (Homo sapiens) (Q13464 2-1354 limits assumed): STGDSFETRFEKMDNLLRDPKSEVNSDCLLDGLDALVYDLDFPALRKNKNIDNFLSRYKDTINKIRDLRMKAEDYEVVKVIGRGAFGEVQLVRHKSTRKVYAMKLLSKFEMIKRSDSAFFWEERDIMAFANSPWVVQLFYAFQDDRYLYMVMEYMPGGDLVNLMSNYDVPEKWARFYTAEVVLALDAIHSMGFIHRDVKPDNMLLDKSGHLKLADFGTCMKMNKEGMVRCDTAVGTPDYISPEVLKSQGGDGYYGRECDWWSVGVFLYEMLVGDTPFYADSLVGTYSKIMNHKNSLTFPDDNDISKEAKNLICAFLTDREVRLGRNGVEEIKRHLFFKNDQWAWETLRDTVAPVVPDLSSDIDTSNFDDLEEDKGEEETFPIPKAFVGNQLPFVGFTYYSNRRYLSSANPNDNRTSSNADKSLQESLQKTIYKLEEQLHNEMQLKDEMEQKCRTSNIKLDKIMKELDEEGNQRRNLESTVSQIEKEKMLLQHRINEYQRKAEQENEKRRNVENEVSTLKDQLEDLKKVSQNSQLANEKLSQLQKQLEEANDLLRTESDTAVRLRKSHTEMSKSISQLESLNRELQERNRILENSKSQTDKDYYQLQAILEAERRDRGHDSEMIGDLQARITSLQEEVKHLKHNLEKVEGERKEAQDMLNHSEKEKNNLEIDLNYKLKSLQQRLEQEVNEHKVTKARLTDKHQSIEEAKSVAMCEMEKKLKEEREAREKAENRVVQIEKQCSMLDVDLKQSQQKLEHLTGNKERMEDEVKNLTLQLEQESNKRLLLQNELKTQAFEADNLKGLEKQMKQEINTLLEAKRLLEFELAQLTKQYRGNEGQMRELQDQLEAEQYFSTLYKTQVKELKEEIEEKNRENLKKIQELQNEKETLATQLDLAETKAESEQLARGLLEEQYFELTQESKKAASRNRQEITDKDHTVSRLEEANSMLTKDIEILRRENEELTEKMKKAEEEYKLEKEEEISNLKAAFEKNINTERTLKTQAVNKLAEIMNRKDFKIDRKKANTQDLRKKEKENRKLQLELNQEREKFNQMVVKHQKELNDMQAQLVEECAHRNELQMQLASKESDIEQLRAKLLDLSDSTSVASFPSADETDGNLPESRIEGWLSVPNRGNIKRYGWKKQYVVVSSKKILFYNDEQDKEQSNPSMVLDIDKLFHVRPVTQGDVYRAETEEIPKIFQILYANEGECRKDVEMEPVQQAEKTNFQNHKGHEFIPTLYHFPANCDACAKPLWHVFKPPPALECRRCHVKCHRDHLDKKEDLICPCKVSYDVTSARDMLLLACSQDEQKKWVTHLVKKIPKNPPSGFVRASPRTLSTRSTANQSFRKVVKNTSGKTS
Chain of Serine/threonine-protein kinase PLK1 (Homo sapiens) (P53350 whole entry): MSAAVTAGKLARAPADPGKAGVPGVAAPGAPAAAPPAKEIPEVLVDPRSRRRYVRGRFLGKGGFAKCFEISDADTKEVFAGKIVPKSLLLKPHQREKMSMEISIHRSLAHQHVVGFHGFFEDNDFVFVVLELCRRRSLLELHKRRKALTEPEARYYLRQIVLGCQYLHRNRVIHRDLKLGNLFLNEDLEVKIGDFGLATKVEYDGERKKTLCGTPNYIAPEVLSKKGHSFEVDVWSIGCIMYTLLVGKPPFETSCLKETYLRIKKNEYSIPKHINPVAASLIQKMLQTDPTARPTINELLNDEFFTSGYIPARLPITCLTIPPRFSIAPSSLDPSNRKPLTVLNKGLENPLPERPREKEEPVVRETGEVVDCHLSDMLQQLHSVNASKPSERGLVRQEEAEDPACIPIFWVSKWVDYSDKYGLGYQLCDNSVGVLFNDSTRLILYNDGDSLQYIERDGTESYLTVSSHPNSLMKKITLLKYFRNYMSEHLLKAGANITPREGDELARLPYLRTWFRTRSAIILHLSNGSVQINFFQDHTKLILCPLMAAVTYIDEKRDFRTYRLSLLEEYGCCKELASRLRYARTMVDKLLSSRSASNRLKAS
Chain of Receptor-interacting serine/threonine-protein kinase 2 (Homo sapiens) (O43353 whole entry): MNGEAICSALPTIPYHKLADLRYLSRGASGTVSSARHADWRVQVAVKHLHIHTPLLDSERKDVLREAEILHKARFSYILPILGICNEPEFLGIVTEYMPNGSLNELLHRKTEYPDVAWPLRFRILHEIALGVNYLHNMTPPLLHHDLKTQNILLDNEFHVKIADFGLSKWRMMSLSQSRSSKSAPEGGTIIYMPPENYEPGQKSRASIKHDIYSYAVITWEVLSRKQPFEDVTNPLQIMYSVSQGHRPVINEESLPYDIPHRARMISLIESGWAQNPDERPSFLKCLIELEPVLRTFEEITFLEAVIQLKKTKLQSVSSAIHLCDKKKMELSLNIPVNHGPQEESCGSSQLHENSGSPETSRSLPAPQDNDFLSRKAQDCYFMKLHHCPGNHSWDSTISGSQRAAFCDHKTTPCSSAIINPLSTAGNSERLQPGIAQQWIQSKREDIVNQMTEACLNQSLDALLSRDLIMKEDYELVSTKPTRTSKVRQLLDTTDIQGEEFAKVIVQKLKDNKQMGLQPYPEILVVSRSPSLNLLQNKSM

| Structure (SMILES) | residual activity [1] [%] | residual activity [2] [%] | residual activity [3] [%] | residual activity [4] [%] | residual activity [5] | residual activity [6] [%] | residual activity [7] [%] | residual activity [8] [%] | residual activity [9] [%] | residual activity [10] [%] | residual activity [11] [%] | residual activity [12] [%] | residual activity [13] [%] | residual activity [14] [%] | residual activity [15] [%] | residual activity [16] [%] | residual activity [17] [%] | residual activity [18] [%] | residual activity [19] [%] | residual activity [20] [%] |
| --- | --- | --- | --- | --- | --- | --- | --- | --- | --- | --- | --- | --- | --- | --- | --- | --- | --- | --- | --- | --- |
| O=C1Cc2c([nH]c3ccc([N+](=O)[O-])cc23)-c2ccccc2N1 | 119 | 117 | 105 | 100 | 107% (inactive) | 81 | 53 | 45 | 38 | 53 | 23 | 107 | – | – | – | – | – | – | – | – |
| Cc1cc(C)c(/C=C2\C(=O)Nc3ccccc32)[nH]1 | – | – | – | 76 | 102% (inactive) | – | – | – | – | – | – | – | 100 | 101 | – | – | – | – | – | – |
| COc1ccc(-c2cnc3c(-c4ccsc4)cnn3c2)cc1 | – | – | 95 | 71 | 87% (inactive) | 81 | 93 | 136 | 94 | 99 | 92 | – | – | – | 76 | 70 | 97 | – | – | – |
| CCOc1nc(NC(=O)Cc2cc(OC)ccc2OC)cc(N)c1C#N | 142 | – | – | – | – | – | 55 | – | – | – | – | – | – | – | – | – | – | 118 | – | – |
| Nc1n[nH]c2nc3ccccc3nc12 | 130 | 93 | 91 | 78 | 89% (inactive) | 118 | 84 | – | 92 | 94 | – | – | 95 | 86 | 124 | 87 | 83 | – | – | – |
| O=C(c1cc2cc(O)ccc2[nH]1)c1cc2cc(O)ccc2[nH]1 | 80 | 64 | – | – | – | 81 | 34 | 68 | 20 | 18 | 6 | – | – | – | 60 | 24 | – | – | 72 | – |
| O=C1NC(=O)C(c2cn(CCCn3ccnc3)c3ccccc23)=C1Nc1ccccc1 | 77 | 54 | 76 | 64 | – | 80 | 58 | 121 | 81 | 78 | 77 | 120 | – | – | 65 | 18 | – | – | 121 | – |
| Fc1ccc(-c2nc3n(c2-c2ccncc2)CCS3)cc1 | 128 | – | 91 | 82 | 100% (inactive) | 92 | 92 | – | – | 65 | 24 | 123 | 94 | 98 | 91 | 73 | 95 | – | – | – |
| O=C1C(Cl)=C(N2C(=O)CCC2=O)C(=O)c2ccccc21 | 131 | 99 | 74 | 85 | 96% (inactive) | 93 | 92 | 91 | – | 92 | 95 | – | 84 | 84 | 84 | 82 | 93 | – | 88 | – |
| N#C/C(=C1/Nc2ccccc2S1)c1ccnc(NCCc2cccnc2)n1 | 33 | 3 | 83 | 74 | – | 83 | 37 | – | 58 | – | – | – | 45 | 9 | 15 | 3 | – | – | – | 52 |
| CCN1/C(=C/C(C)=O)Sc2ccc(OC)cc21 | – | – | – | – | – | – | 42 | – | – | 71 | 60 | – | 51 | 11 | 25 | 4 | – | – | – | – |
| CCCCc1c(-c2ccc(O)cc2)[nH]c2nccnc12 | 140 | – | 82 | 87 | 100% (inactive) | 93 | 100 | 54 | 26 | 38 | 30 | – | – | – | – | – | 100 | – | – | – |
| COc1ccc2c(c1)c(C1=C(c3c[nH]c4ccccc34)C(=O)NC1=O)cn2CCCN(C)C | 36 | 9 | – | – | – | – | 79 | 116 | 32 | – | 64 | 105 | 57 | 17 | 11 | 1 | – | – | 124 | – |
| N#Cc1c(NC(=O)c2cccc3ccccc23)sc2c1CCCC2 | – | – | 94 | 78 | – | 80 | 84 | – | – | – | – | – | 88 | 85 | – | 77 | – | – | – | – |
| COc1cc2c(cc1OC)-c1n[nH]c(Nc3cccc(F)c3)c1C2 | – | – | 65 | 61 | – | – | 101 | 79 | 32 | 30 | 17 | – | – | – | 78 | 112 | – | – | – | – |
| O=C1NC(=O)C(c2c[nH]c3ccccc23)=C1c1c[nH]c2ccccc12 | 23 | 8 | – | – | – | – | – | 97 | 28 | – | 74 | – | – | 73 | 12 | 0 | – | – | – | – |
| CSc1nc(-c2ccc(F)cc2)c(-c2ccnc(NC(C)c3ccccc3)c2)[nH]1 (stereo not drawn) | – | – | – | – | 91% (inactive) | 87 | 58 | – | 85 | 75 | 30 | – | – | – | 85 | 53 | 90 | – | 96 | – |
| COc1cc2nccc(Oc3ccc(NC(=O)Nc4cc(C)on4)c(Cl)c3)c2cc1OC | – | 103 | – | – | – | 97 | 59 | 34 | 8 | 21 | – | – | 107 | 105 | – | – | – | – | – | – |
| NC(=O)c1cccc(-c2cc(Nc3ccc(OC(F)(F)F)cc3)ncn2)c1 | – | – | – | 88 | 100% (inactive) | – | – | 128 | 95 | 93 | 56 | – | – | – | 89 | 100 | 97 | – | – | – |
